# Source: PubChem BioAssay
# A number with no mark means an inactive call. This is one part of the list. The source made the active and inactive calls. Rule as the data show it, unless noted: active = inhibition above about 23%; inactive = the rest.
# Columns and labels:
# [1] = test system: transactivating tegument protein VP16 (Human herpesvirus 1); test: VP16 transactivation reporter inhibitors, counter-screen for SRC2 inhibitor project, cell-based, luminescence, single concentration (AID 652007; in the data active = inhibition above about 36%); details: cell-based VP16 transactivation luciferase reporter, at 8.9 µM, active compounds read high
# [2] = target: Nuclear receptor coactivator 2 (Homo sapiens) (UniProt Q15596); test: SRC2 coactivator transcriptional activity inhibitors, confirmation, cell-based, luminescence, HEK293, triplicate (AID 652008;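 active = mean inhibition above 46.5%, the solvent-only control mean plus 3 SD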;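 also: 0% = DMSO-treated cells and 100% = Gossypol at 36 µM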); details: HEK293 GAL4-SRC2 luciferase reporter, at 8.9 µM, active compounds read high
# Chain of Nuclear receptor coactivator 2 (Homo sapiens) (Q15596 whole entry, looked up, the tested form may be a part): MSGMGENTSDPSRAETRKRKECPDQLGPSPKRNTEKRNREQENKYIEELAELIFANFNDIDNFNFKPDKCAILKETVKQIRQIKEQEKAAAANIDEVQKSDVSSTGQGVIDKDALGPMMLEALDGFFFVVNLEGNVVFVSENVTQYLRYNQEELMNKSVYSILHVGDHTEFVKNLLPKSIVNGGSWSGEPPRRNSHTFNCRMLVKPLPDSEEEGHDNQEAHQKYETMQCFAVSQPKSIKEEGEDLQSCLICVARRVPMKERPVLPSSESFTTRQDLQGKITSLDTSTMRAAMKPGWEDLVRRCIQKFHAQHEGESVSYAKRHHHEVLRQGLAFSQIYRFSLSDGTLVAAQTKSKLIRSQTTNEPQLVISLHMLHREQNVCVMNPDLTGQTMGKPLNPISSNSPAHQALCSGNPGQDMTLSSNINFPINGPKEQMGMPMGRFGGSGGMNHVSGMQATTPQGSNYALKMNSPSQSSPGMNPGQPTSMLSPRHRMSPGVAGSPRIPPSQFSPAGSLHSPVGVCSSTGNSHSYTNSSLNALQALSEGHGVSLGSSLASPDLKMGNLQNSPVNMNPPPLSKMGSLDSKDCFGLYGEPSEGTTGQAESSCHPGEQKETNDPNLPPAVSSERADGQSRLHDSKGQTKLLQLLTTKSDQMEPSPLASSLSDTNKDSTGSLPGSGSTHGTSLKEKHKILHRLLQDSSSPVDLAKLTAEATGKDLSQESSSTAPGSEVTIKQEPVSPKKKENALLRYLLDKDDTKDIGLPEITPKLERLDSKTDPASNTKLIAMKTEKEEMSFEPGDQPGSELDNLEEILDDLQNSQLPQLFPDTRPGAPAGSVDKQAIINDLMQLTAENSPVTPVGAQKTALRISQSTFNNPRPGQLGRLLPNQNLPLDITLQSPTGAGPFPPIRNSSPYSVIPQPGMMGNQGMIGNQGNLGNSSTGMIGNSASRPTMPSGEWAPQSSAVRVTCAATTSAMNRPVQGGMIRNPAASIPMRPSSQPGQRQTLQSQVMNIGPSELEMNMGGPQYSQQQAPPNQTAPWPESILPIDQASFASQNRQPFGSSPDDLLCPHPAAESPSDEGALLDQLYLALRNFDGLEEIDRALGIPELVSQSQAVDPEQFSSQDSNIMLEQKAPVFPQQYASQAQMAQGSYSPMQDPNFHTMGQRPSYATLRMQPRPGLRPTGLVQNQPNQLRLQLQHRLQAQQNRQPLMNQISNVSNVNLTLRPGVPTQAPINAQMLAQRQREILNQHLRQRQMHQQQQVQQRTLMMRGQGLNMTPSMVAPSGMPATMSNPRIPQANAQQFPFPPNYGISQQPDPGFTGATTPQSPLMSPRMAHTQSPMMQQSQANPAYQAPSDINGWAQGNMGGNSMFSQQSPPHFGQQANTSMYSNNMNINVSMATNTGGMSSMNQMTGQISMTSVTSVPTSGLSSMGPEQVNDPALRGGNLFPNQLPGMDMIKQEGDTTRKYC
# [3] = compounds interfering with TAMRA-BSA probe, counter-screen for TCR-CD3 interaction inhibitor project, biochemical, fluorescence, TAMRA-labeled BSA (AID 652035); details: TAMRA-labeled BSA probe fluorescence counterscreen; at 9.4 µM; active compounds read high;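 also: 0% = buffer low control and 100% = reference high control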
# [4] = test system: T-cell receptor (TCR)-CD3 interaction, human; test: TCR-CD3 interaction inhibitors, retest, confirmation, biochemical, fluorescence, TAMRA-labeled TCR probe (AID 652036; in the data active = inhibition above about 19%); details: TAMRA-labeled TCR probe fluorescence binding assay; at 9.4 µM; active compounds read high
# [5] = Gal4-VP16 luciferase reporter inhibitors, counter-screen for COUP-TFII antagonist project, cell-based, luminescence, HEK293 (AID 687007; in the data active = inhibition above about 13%); details: at 8.5 µM, active compounds read high
# [6] = target: COUP transcription factor 2 (Homo sapiens) (UniProt P24468); test: NR2F2 transcriptional activity inhibitors, confirmation, cell-based, luciferase reporter, HEK293, triplicate (AID 687008;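 active = mean inhibition over three repeats above a set limit taken from the earlier primary screen, cut at about 38% in these data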;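 also: 100% = cells given the luciferase reporter alone without the COUP-TF2 vector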); details: HEK293 NGFI-A luciferase reporter, luminescence; at 8.5 µM; active compounds read high
# Chain of COUP transcription factor 2 (Homo sapiens) (P24468 whole entry, looked up): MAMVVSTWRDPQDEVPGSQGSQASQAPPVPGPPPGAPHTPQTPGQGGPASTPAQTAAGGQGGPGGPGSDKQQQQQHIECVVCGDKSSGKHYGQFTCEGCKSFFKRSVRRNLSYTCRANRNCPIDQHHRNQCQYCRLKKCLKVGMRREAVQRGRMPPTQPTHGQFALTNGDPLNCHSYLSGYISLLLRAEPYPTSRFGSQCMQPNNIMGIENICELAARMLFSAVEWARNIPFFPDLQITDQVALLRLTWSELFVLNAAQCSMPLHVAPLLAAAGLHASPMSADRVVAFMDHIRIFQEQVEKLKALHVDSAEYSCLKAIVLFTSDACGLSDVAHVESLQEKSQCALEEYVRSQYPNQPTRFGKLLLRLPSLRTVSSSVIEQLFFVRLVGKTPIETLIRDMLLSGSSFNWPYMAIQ
smiles,measurement,setting,value
O=C(O)c1ccc(Oc2ccc(S(=O)(=O)c3ccc(C(=O)O)c(C(=O)O)c3)cc2)cc1,inhibition,[1],-6.88%
same,inhibition,[2],-6.84%
CN(C)c1ccc(CCc2ccc(N)cc2)cc1,inhibition,[1],12.3%
same,inhibition,[2],57.2% (active)
O=C(CN1C(=O)c2ccccc2S1(=O)=O)c1ccccc1Cl,inhibition,[1],37.8% (active)
same,inhibition,[2],68.9% (active)
CCS(=O)(=O)Nc1ccc(C2=NN(C(=O)c3ccco3)C(c3cccs3)C2)cc1 (centres undefined),inhibition,[1],-5.61%
same,inhibition,[2],-29.7%
Brc1cccc(-c2cnc3n2CCCCC3)c1,inhibition,[1],12.6%
same,inhibition,[2],29.2%
CN(Cc1ccc(OC(F)F)cc1)C(=O)c1ccc(S(=O)(=O)N(C)c2ccccc2)cc1,inhibition,[1],-22.2%
same,inhibition,[2],-12.8%
c1ccc(-n2cnc3ccccc32)cc1,inhibition,[1],-25.6%
same,inhibition,[2],5.17%
COc1ccc(NS(=O)(=O)c2cc(NC(=O)/C=C/c3cc(OC)c(OC)c(OC)c3)ccc2N2CCCCC2)cc1,inhibition,[3],11%
same,inhibition,[4],29.4% (active)
COc1ccc(C(=O)NNc2cc(C)nc(NNC(=O)c3ccc(OC)cc3)n2)cc1,inhibition,[3],-5.67%
same,inhibition,[4],5.09%
O=C(N/N=C/c1ccco1)c1ccc(C(=O)N/N=C/c2ccco2)o1,inhibition,[3],-19.7%
same,inhibition,[4],28.2% (active)
C/C=C/C=C/C(=O)O,inhibition,[3],3.35%
same,inhibition,[4],6.03%
O=C(Nc1cccc(-c2nc3ccccc3[nH]2)c1)c1ccc(C(=O)Nc2cccc(-c3nc4ccccc4[nH]3)c2)cc1,inhibition,[3],9.76%
same,inhibition,[4],10.8%
COc1ccc(CC(=O)N/N=C/c2cc([N+](=O)[O-])cc(Br)c2O)cc1,inhibition,[3],-11.9%
same,inhibition,[4],40% (active)
CN(C)CCNC(=O)C(C(=O)c1ccccc1)n1ccccc1=O (centres undefined),inhibition,[3],-0.25%
same,inhibition,[4],2.79%
COCCCNC(=S)NNC(=O)C(O)(c1ccccc1)c1ccccc1,inhibition,[3],-0.41%
same,inhibition,[4],16.3%
O=C1NC[C@@H](Cc2ccc(O)cc2)N(CCc2cccc(F)c2)C1=O,inhibition,[1],-20.2%
same,inhibition,[2],-26.9%
same,inhibition,[5],4.3%
same,inhibition,[6],5.14%
O=S(=O)(O)c1cc2onnc2c2ccccc12,inhibition,[3],11%
same,inhibition,[4],4.6%
COc1ccc(/C=C2/SC(=O)N(CCCCCC(=O)Nc3ccccc3C(=O)O)C2=S)cc1,inhibition,[1],53.8% (active)
same,inhibition,[2],63.9% (active)
same,inhibition,[5],29.6% (active)
same,inhibition,[6],17.7%
Oc1ccc(N=Cc2c(O)ccc3ccccc23)cc1,inhibition,[3],-3.16%
same,inhibition,[4],4.09%
CNC(=S)NNC(=O)c1cccn(Cc2ccccc2)c1=O,inhibition,[3],4.48%
same,inhibition,[4],46.7% (active)
COc1cc(C(=O)NCC2(c3ccccc3)CCCC2)ccc1OC(C)C,inhibition,[3],1.07%
same,inhibition,[4],2.19%
COc1ccc(-c2c(-c3cc(OC)cc(OC)c3)n(C)c3ccc(-c4ccn[nH]4)cc23)cc1,inhibition,[3],1.44%
same,inhibition,[4],-1.35%
Cc1ncc(CO)c(/C=N/NC(=O)c2cccc(S(=O)(=O)N3CCCC3)c2)c1O,inhibition,[3],-12.6%
same,inhibition,[4],15.4%
O=c1c2ccccc2c(-c2ccccc2)nn1-c1ccccn1,inhibition,[3],-1.19%
same,inhibition,[4],-0.97%
C[C@H]1CCC/C=C/C(=O)c2c(O)cc(O)cc2CC(=O)O1,inhibition,[1],41.5% (active)
same,inhibition,[2],55.5% (active)
same,inhibition,[5],49.3% (active)
same,inhibition,[6],-1.02%
O=C1C(Cc2ccc(O)cc2)NC(=S)N1Cc1ccccc1 (centres undefined),inhibition,[3],-2.95%
same,inhibition,[4],-0.37%
COc1ccc(OC)c(NC(=O)c2cc(-c3cc(F)ccc3OCC3CCCO3)n[nH]2)c1 (centres undefined),inhibition,[1],1.64%
same,inhibition,[2],-1.6%
same,inhibition,[5],3.7%
same,inhibition,[6],-6.7%
Cc1cc2nc3c(=O)[nH]c(=O)nc-3n(C[C@H](O)[C@H](O)[C@H](O)CO)c2cc1C,inhibition,[3],50.4% (active)
same,inhibition,[4],33.3% (active)
Cc1ccc(O)c(/C=N/NC(=O)COc2ccc3c(C)cc(=O)oc3c2)c1,inhibition,[3],-10.9%
same,inhibition,[4],46.1% (active)
COc1ccc(/C(=N\O)c2nccc3cc(OC)c(OC)cc23)cc1OC,inhibition,[3],-7.63%
same,inhibition,[4],15.5%
CCOc1ccc(-n2c(O)c(/C=N/Nc3nnc(C)c(=O)[nH]3)c3ccccc3c2=O)cc1,inhibition,[3],-21.4%
same,inhibition,[4],26% (active)
CN1OC[C@@H]2CN(S(=O)(=O)c3cccc(C(F)(F)F)c3)[C@H](c3ccc(-c4cc5ccccc5o4)cc3)C[C@@H]21,inhibition,[1],3.18%
same,inhibition,[2],46.3%
same,inhibition,[5],-5.07%
same,inhibition,[6],0.77%
COc1ccccc1C(=O)NNC(=O)c1ccc(NC(=O)c2ccccc2)cc1,inhibition,[3],-8.35%
same,inhibition,[4],35.5% (active)
COc1ccccc1C(=O)NNC(=O)CCN1C(=O)/C(=C\c2ccccc2)SC1=S,inhibition,[3],-8.51%
same,inhibition,[4],9.19%
CC[C@@H](C)[C@H](NC(=O)CCc1c(C)c2cc3c4c(oc3c(C)c2oc1=O)CCCC4)C(=O)O,inhibition,[1],40.8% (active)
same,inhibition,[2],59.5% (active)
same,inhibition,[5],22.3% (active)
same,inhibition,[6],24.8%
CNS(=O)(=O)c1ccc2c(c1)[nH]c(=S)n2C,inhibition,[3],10.3%
same,inhibition,[4],10.3%
